PrP 5UTR inh: suppresses PrP 5' UTR mRNA reporter expression; AID 488862; inhibition, % (test concentration not listed); cell-based PrP 5' UTR mRNA reporter, plate reader; hit rate 0.35% among 340,000; in the data active means inhibition above about 52%; further: 0 = median of the neutral control wells
TcdB GH inh: inhibitors of Clostridioides difficile toxin B glycohydrolase; TcdB glycohydrolase enzymatic assay, plate reader; inhibition, % at 9.99 µM; hit rate 0.24% among 350,000; P18177; in the data active means inhibition above about 10%
FadD28 binding: M. tuberculosis FadD28 bisubstrate binding inhibition | hit rate 0.22% among 360,000 | FadD28 bisubstrate probe binding, fluorescence polarization | inhibition, % at 12.5 µM; in the data active means inhibition above about 8.5%, passing the limit was not always enough; inconclusive means no clear call, values can overlap the other calls
PriA SSB inh: inhibitors of Klebsiella pneumoniae PriA binding to SSB C-terminal tail; AlphaScreen SSBct-PriA binding, biotinylated peptide; inhibition, % at 33 µM; hit rate 0.6% among 430,000; in the data active means inhibition mostly above about 37%, no sharp cut-off; inactive means mostly below about 20%;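 further: plate controls were negative control peptide for no effect and reference peptide for full effect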
BioA inh: blocks M. tuberculosis BioA enzyme activity | purified M. tuberculosis BioA enzyme, plate reader | inhibition, % at 9.99 µM | hit rate 0.096% among 360,000 | AID 602481; in the data active means inhibition above about 40%; inconclusive means no clear call, values can overlap the other calls
Mtb hypoxia rep: reduces hypoxia-regulated biosensor signal in M. tuberculosis; fluorescence inhibition, % (no concentration beside the values); M. tuberculosis hypoxia-regulated fluorescent reporter, fluorescence; hit rate 0.1% among 300,000; in the data active means fluorescence inhibition mostly above about 23%, no sharp cut-off; inactive means mostly below about 17%
PrP UTR cherry: prion 5' UTR mRNA inhibition, cherry-pick retest; shares compounds with PrP 5UTR inh; cell-based prion protein 5' UTR reporter, plate reader; inhibition, % at 2.5 µM; hit rate 48% among 1,100; in the data active means inhibition above about 54%; inconclusive means no clear call, values can overlap the other calls
* hit, by the source's call; i = inactive; ? = inconclusive; . = no result given. Most compounds without a hit are left out; they make up all but 1% or so of the library.

SMILES	PrP 5UTR inh	TcdB GH inh	FadD28 binding	PriA SSB inh	BioA inh	Mtb hypoxia rep	PrP UTR cherry
CCc1nn(C(C)C(=O)N(C)Cc2ccccc2)c(=O)c2cc3occc3n12 (stereo unspecified)	9	-1	1	5	-4	5	.
CCOc1ncccc1C(=O)N1CCN(c2cccc(C)c2C)CC1	70*	1	0	-7	.	1	86*
CC1C(=O)CC(c2ccc([N+](=O)[O-])cc2)NC1c1ccc([N+](=O)[O-])cc1 (stereo unspecified)	-15	2	-1	11	0	15	.
CCc1ccc(OCC(=O)NNC(=O)CSc2nnc(-c3ccc(C)cc3)n2C)cc1	-18	.	1	-28	.	1	.
CN(C(=O)c1ccccc1C(=O)OCC(=O)NCc1cccs1)C1CCCCC1	55*	1	0	-28	-1	-7	-15
CONC=C(C=Nc1ccc(C(F)(F)F)cc1)c1ncc(C(F)(F)F)cc1Cl	.	.	.	0	.	.	.
COc1cccc(CSc2nc(CC(=O)Nc3ccccc3SC)cc(=O)[nH]2)c1	.	.	.	-5	.	.	.
O=C(CCCN1C(=O)/C(=C\c2ccccc2)SC1=S)Nc1ccc(O)cc1C(=O)O	-9	0	2	9	5	-7	.
O=C(c1ccccc1)N1CCSc2sccc2C1=O	58*	0	1	-10	0	4	40
O=c1c2ccccc2sc2ccc(C#CC3(O)CCCCC3)cc12	92*	-5	-2	-25	-5	-2	86*
COc1ccccc1C1CC(=O)Oc2cc(OC)c(OC)c(OC)c21 (stereo unspecified)	92*	-2	-3	-15	1	0	-12
Cc1cc(C(=O)NCc2ccco2)no1	-19	.	-3	0	.	7	.
CCOC(=O)OC(C)OC(=O)[C@@H]1N2C(=O)[C@@H](NC(=O)[C@H](N)c3ccccc3)[C@H]2SC1(C)C (stereo partly specified)	54*	0	-3	-12	-2	.	-8
CC(=O)Nc1ccc(S(=O)(=O)NNC(=O)c2cccc(Br)c2)cc1	-15	1	-1	12	.	4	.
N#CC1=C(N)Oc2cc(N)ccc2C1c1ccsc1 (stereo unspecified)	-26	.	-4	-3	.	1	.
Cc1sc(NC(=O)COc2ccccc2)nc1-c1ccccc1	.	.	.	-9	.	.	.
COc1ccc(/C=N\NC(=O)C2C(=O)NCC2c2ccccc2)cc1O (stereo unspecified)	71*	.	-1	.	-2	.	-48
CC(C)C(NC(=O)C(C(C)C)N(C)C)C(=O)N(C)C(C(=O)N1CCCC1C(=O)N1CCCC1C(=O)NCc1ccccc1)C(C)C (stereo unspecified)	62*	-1	1	-5	.	.	89*
O=C(O)c1cccc(-c2ccc(C=NNc3ccc([N+](=O)[O-])cc3)o2)c1	.	.	.	.	.	18	.
Cc1ccc(C(=O)n2c(N)nc3ccccc32)cc1	74*	0	-3	6	1	-20	55*
COc1ccc(-c2cc3c(nn2)-c2ccccc2C3=O)cc1	63*	0	-2	3	0	5	?
O=C(Nc1ccc(N2CCCCC2)cc1)c1ccccn1	93*	.	1	-1	.	4	90*
Cn1cccc1/C=C1/C(=O)NC(=O)N(Cc2ccc(F)cc2)C1=O	-14	2	1	4	.	13	.
CCC1=C2CC[C@H]3C(=O)N(c4ccccc4)C(=O)[C@H]3[C@H]2[C@@]2(C)C(=NCc3ccccc3)OC(=O)N2C1=O	76*	1	-2	-2	0	.	-25
COc1ccc(NC(=O)Cn2c(=O)n(CC3CCCO3)c(=O)c3cc(OC)c(OC)cc32)cc1OC (stereo unspecified)	58*	1	-1	-9	4	0	-3
SMILES	PrP 5UTR inh	TcdB GH inh	FadD28 binding	PriA SSB inh	BioA inh	Mtb hypoxia rep	PrP UTR cherry
O=C(NCCn1ncccc1=O)c1ccc2c(c1)OCO2	.	.	.	-5	.	.	.
O=C(Nc1ccccc1)Nc1ccncc1	-4	1	3	-7	4	1	.
O=C(CSCc1ccccn1)Nc1ccccc1	-14	.	0	0	0	.	.
O=C(NN=Cc1ccc(C(=O)O)cc1)C(=O)N1CCCCCC1	.	.	.	9	.	2	.
COc1ccccc1C(NC(=O)C1CCCCC1)c1c(O)ccc2ccccc12 (stereo unspecified)	-23	1	-2	9	.	-8	.
O=C(CCN1C(=O)/C(=C\c2ccco2)SC1=S)Nc1cccc(Br)c1	.	.	.	22	.	.	.
Cn1ncnc2c(=O)n(C)c(=O)nc1-2	96*	.	?	-6	0	-10	98*
CC(=O)c1ccc(N(CC(=O)NCC2CCCO2)C(=O)CCC(=O)Nc2cc(C)on2)cc1 (stereo unspecified)	-7	1	-2	-7	-1	-5	.
CCCNC(=O)c1ccc2c(=O)c(O)c(-c3cccc(Br)c3)[nH]c2c1	56*	1	-3	-21	-1	5	?
COc1cc(C(=O)NC2CCN(Cc3ccccc3)CC2)cc(Cl)c1OC	-14	-1	-2	-2	0	16	.
Cc1ccc(-c2nc(-c3ccccn3)no2)cc1	86*	.	-3	-1	-1	.	91*
COCC(=O)Nc1ccc2c(c1)[C@H]1C[C@@H](CC(=O)N[C@@H](C)c3ccccc3)O[C@H](CO)[C@H]1O2	.	-2	.	.	-3	.	.
CCOC(=O)c1ccc(NC(=O)Nc2ccc(Cl)cn2)cc1	-27	1	-4	-14	.	6	.
Cc1ccc(C(=O)O/N=C(\N)c2ccccn2)c(Cl)c1	81*	1	-4	i	-1	6	94*
Cc1cc(C)c(C#N)c(SCc2nnc(-c3ccccc3)o2)n1	68*	1	0	0	-1	.	67*
O=C1NC2C(O)C(O)C(O)C(O)C2c2cc3c(c(O)c21)OCO3 (stereo unspecified)	61*	0	-1	-13	.	.	83*
Cc1ccc(C(=O)O/N=C(\N)c2ccccc2)c(Cl)c1	56*	0	-3	i	0	1	55*
COc1ccc(CCNc2ccc(C(=O)O)cc2[N+](=O)[O-])cc1OC	62*	-1	-1	7	5	18	10
CN(C)c1ccc(/C=C2\SC(=O)N(CCc3nnc(N)s3)C2=O)cc1	56*	1	-1	-4	.	13	76*
O=C(NCc1ccco1)c1sc(=S)n2c1[nH]c(=O)c1ccccc12	-9	.	?	-5	2	5	.
O=C(COc1cc(Cl)c(Cl)cc1Cl)NCCN1CCOCC1	55*	.	0	2	-2	2	-24
